Source: PubChem BioAssay AID1159580 (chemical genetic matrix, 2015)
The whole screen tested about 5,500 compounds, of which about 2,000 (36%) were called active. About 18% were inconclusive and are not listed. Cut-off read from the data, not from the text of the source: active = normalized growth mostly below about 0.91 (no sharp cut-off); inconclusive = no clear call, values can overlap the other calls; inactive = mostly above about 0.92. The list shows a part of the results.

Assay: chemical genetic growth profiling, strain panel (AID 1159580);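 note: tested at 20 µM; growth read once vehicle control cultures reached saturation at 30 °C; 1 = growth at the plate median or of vehicle wells; lower values mean less growth of the strain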
Conditions: growth OD

Measured: normalized growth

C/C=C(/C)C(=O)O[C@@H]1[C@H](OC(C)=O)[C@@]2(CO)C(CC1(C)C)C1=CCC3[C@@]4(C)CC[C@H](O[C@@H]5O[C@H](C(=O)O)[C@@H](O[C@@H]6O[C@H](CO)[C@@H](O)[C@H](O)[C@H]6O)[C@H](O)[C@H]5O[C@@H]5O[C@H](CO)[C@@H](O)[C@H](O)[C@H]5O)[C@](C)(CO)C4CC[C@@]3(C)[C@]1(C)C[C@H]2O (some centres not stated)
inactive: S. cerevisiae deletion strains, locus YKL009W, strain mrt4, hits give low values 1.06 | S. cerevisiae deletion strains, locus YKL068W, hits give low values 1.01 | S. cerevisiae deletion strains, locus YKL085W, strain MDH1 (second series), hits give low values 1.06 | S. cerevisiae deletion strains, locus YKL085W, strain MDH1, hits give low values 1.06 | S. cerevisiae deletion strains, locus YKL160W, strain elf1, hits give low values 1.02 | S. cerevisiae deletion strains, locus YKR001C, strain vps1, hits give low values 1.01 | S. cerevisiae deletion strains, locus YKR026C, strain gcn3, hits give low values 0.99 | S. cerevisiae deletion strains, locus YKR091W, strain srl3, hits give low values 0.99 | S. cerevisiae deletion strains, locus YLL001W, strain dnm1, hits give low values 1.01 | S. cerevisiae deletion strains, locus YLL026W, hits give low values 0.988 | S. cerevisiae deletion strains, locus YLL041C, strain sdh2, hits give low values 0.983 | S. cerevisiae deletion strains, locus YLR027C, strain aat2, hits give low values 0.996 | S. cerevisiae deletion strains, locus YLR039C, strain RIC1, hits give low values 1.04 | S. cerevisiae deletion strains, locus YLR058C, strain SHM2, hits give low values 1.01 | S. cerevisiae deletion strains, locus YLR102C, strain apc9, hits give low values 1.02 | S. cerevisiae deletion strains, locus YLR113W, strain HOG1, hits give low values 0.967 | S. cerevisiae deletion strains, locus YLR221C, strain rsa3, hits give low values 1 | S. cerevisiae deletion strains, locus YLR258W, strain gsy2, hits give low values 0.981 | S. cerevisiae deletion strains, locus YLR262C, strain YPT6 (second series), hits give low values 1.01 | S. cerevisiae deletion strains, locus YLR262C, strain YPT6, hits give low values 1.08 | S. cerevisiae deletion strains, locus YLR268W, strain sec22, hits give low values 1.04 | S. cerevisiae deletion strains, locus YLR320W, strain mms22, hits give low values 0.973 | S. cerevisiae deletion strains, locus YLR330W, strain CHS5, hits give low values 1.01 | S. cerevisiae deletion strains, locus YLR342W, strain FKS1 (second series), hits give low values 1.05 | S. cerevisiae deletion strains, locus YLR342W, strain FKS1, hits give low values 0.988 | S. cerevisiae deletion strains, locus YLR357W, strain rsc2, hits give low values 0.984 | S. cerevisiae deletion strains, locus YLR370C, strain arc18, hits give low values 0.992 | S. cerevisiae deletion strains, locus YLR371W, strain rom2, hits give low values 1.03 | S. cerevisiae deletion strains, locus YLR384C, strain iki3, hits give low values 1 | S. cerevisiae deletion strains, locus YLR418C, strain cdc73, hits give low values 1 | S. cerevisiae deletion strains, locus YML016C, strain PPZ1, hits give low values 1.01 | S. cerevisiae deletion strains, locus YML032C, strain rad52, hits give low values 1.03 | S. cerevisiae deletion strains, locus YML120C, strain ndi1, hits give low values 1.01 | S. cerevisiae deletion strains, locus YML124C, strain tub3, hits give low values 1.02 | S. cerevisiae deletion strains, locus YMR058W, strain fet3, hits give low values 0.99 | S. cerevisiae deletion strains, locus YMR078C, strain ctf18, hits give low values 1.02 | S. cerevisiae deletion strains, locus YMR125W, strain sto1, hits give low values 0.959 | S. cerevisiae deletion strains, locus YMR129W, hits give low values 0.979 | S. cerevisiae deletion strains, locus YMR205C, strain PFK2, hits give low values 0.925 | S. cerevisiae deletion strains, locus YMR223W, strain ubp8, hits give low values 1.02 | S. cerevisiae deletion strains, locus YMR231W, strain pep5, hits give low values 0.973 | S. cerevisiae deletion strains, locus YMR307W, strain GAS1, hits give low values 1.08 | S. cerevisiae deletion strains, locus YNL067W, strain RPL9B, hits give low values 1.02 | S. cerevisiae deletion strains, locus YNL071W, strain lat1, hits give low values 1 | S. cerevisiae deletion strains, locus YNL183C, strain NPR1, hits give low values 0.969 | S. cerevisiae deletion strains, locus YNL209W, strain ssb2, hits give low values 0.988 | S. cerevisiae deletion strains, locus YNL233W, strain BNI4, hits give low values 1.01 | S. cerevisiae deletion strains, locus YNL248C, strain rpa49, hits give low values 1.02 | S. cerevisiae deletion strains, locus YNL250W, strain rad50, hits give low values 1.04 | S. cerevisiae deletion strains, locus YNL271C, strain bni1, hits give low values 1.03 | S. cerevisiae deletion strains, locus YNL298W, strain CLA4, hits give low values 1.01 | S. cerevisiae deletion strains, locus YNL307C, strain MCK1, hits give low values 1.03 | S. cerevisiae deletion strains, locus YNL322C, strain KRE1 (second series), hits give low values 0.983 | S. cerevisiae deletion strains, locus YNL322C, strain KRE1, hits give low values 1.01 | S. cerevisiae deletion strains, locus YNR049C, strain mso1, hits give low values 0.982 | S. cerevisiae deletion strains, locus YNR052C, strain pop2, hits give low values 1.02 | S. cerevisiae deletion strains, locus YOL006C, strain TOP1, hits give low values 0.991 | S. cerevisiae deletion strains, locus YOL012C, strain htz1 1.42 | S. cerevisiae deletion strains, locus YOL147C, strain pex11, hits give low values 1.02 | S. cerevisiae deletion strains, locus YOR001W, strain rrp6, hits give low values 0.992 | S. cerevisiae deletion strains, locus YOR061W, strain CKA2, hits give low values 1.01 | S. cerevisiae deletion strains, locus YOR069W, strain VPS5, hits give low values 1 | S. cerevisiae deletion strains, locus YOR070C, strain gyp1, hits give low values 1 | S. cerevisiae deletion strains, locus YOR080W, strain dia2, hits give low values 0.968 | S. cerevisiae deletion strains, locus YOR083W, strain WHI5, hits give low values 1.02 | S. cerevisiae deletion strains, locus YOR106W, strain vam3, hits give low values 1.01 | S. cerevisiae deletion strains, locus YOR136W, strain idh2, hits give low values 1.02 | S. cerevisiae deletion strains, locus YOR144C, strain elg1, hits give low values 1.02 | S. cerevisiae deletion strains, locus YOR184W, strain ser1, hits give low values 1.02 | S. cerevisiae deletion strains, locus YOR231W, strain MKK1, hits give low values 0.967 | S. cerevisiae deletion strains, locus YOR265W, strain rbl2, hits give low values 0.993 | S. cerevisiae deletion strains, locus YOR270C, strain vph1, hits give low values 0.883 | S. cerevisiae deletion strains, locus YOR290C, strain snf2, hits give low values 0.966 | S. cerevisiae deletion strains, locus YOR316C, strain cot1, hits give low values 1.02 | S. cerevisiae deletion strains, locus YPL051W, strain arl3, hits give low values 1.02 | S. cerevisiae deletion strains, locus YPL055C, strain LGE1, hits give low values 1 | S. cerevisiae deletion strains, locus YPL078C, strain atp4, hits give low values 1.01 | S. cerevisiae deletion strains, locus YPL106C, strain sse1, hits give low values 0.981 | S. cerevisiae deletion strains, locus YPL240C, strain hsp82, hits give low values 1.01 | S. cerevisiae deletion strains, locus YPL241C, strain CIN2, hits give low values 1 | S. cerevisiae deletion strains, locus YPL256C, strain CLN2, hits give low values 0.967 | S. cerevisiae deletion strains, locus YPR119W, strain clb2, hits give low values 1.03 | S. cerevisiae deletion strains, locus YPR141C, strain kar3, hits give low values 1.04 | S. cerevisiae deletion strains, locus YPR163C, strain tif3, hits give low values 1.02 | S. cerevisiae deletion strains, locus YPR167C, strain met16, hits give low values 1.02 | S. cerevisiae deletion strains, strain wtn01, hits give low values 1.02 | S. cerevisiae strains, strain wild type, hits give low values 1.01
